From PubChem BioAssay
Compounds with a hit are over-represented: about 2.3% of the library has one in this group of screens.
PME-1 primary = PME-1 (human) inhibition | recombinant PME-1, FP-Rh probe fluorescence polarization | Q9Y570 | 320,000 compounds, 0.53% hits | inhibition, % at 5.9 µM;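 active = inhibition above the campaign mean of all compounds plus 3 SD, cut at about 26% in these data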;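 also: competitive labeling of PME-1 active site by serine hydrolase directed probe; 0% = PME-1 with DMSO and 100% = wells lacking PME-1 enzyme; inhibitors block probe labeling so polarization falls and inhibition rises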
GSTO1 inh = counter-screen for RBBP9 inhibitors: inhibitors of human GSTO1. P78417. recombinant GSTO1, activity-based probe fluorescence polarization. inhibition, % at 5.96 µM. 300,000 compounds, 1.1% hits;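 active = inhibition above the campaign mean inhibition plus 3 SD, cut at about 35% in these data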;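 also: 0% = GSTO1-1 with DMSO and 100% = wells lacking GSTO1-1 enzyme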
PAD4 FP inh = blocks human protein arginine deiminase 4; Q9UM07; recombinant PAD4, RCA probe fluorescence polarization; inhibition, % at 6.36 µM; 330,000 compounds, 0.41% hits;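 active = percent inhibition above a cutoff equal to the mean of all tested compounds plus 3 SD, cut at about 15% in these data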;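 also: 0% = PAD4 with RCA probe and DMSO and 100% = probe without PAD4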
Target sequence (Q9UM07 whole entry, looked up): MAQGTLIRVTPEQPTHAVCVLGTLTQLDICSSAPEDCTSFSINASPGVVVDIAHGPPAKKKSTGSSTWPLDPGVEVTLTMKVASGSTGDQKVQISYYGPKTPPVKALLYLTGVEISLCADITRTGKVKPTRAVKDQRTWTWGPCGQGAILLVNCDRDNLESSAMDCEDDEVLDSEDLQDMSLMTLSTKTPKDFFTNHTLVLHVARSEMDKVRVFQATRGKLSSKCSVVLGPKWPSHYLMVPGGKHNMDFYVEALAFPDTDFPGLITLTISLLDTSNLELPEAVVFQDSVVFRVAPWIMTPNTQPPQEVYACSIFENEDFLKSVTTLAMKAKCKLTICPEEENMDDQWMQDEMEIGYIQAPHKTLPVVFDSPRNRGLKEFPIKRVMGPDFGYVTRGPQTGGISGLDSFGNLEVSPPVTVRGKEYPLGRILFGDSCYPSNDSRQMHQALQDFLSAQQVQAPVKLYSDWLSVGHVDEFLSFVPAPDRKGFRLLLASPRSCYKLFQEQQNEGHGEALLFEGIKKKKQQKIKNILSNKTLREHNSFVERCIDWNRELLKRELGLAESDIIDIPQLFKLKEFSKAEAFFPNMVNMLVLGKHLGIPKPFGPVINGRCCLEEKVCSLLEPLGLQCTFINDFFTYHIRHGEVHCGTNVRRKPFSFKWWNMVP
pPAFAH FP inh = inhibitors of human plasma PAF acetylhydrolase (pPAFAH) | AID 463082 | 330,000 compounds, 1.5% hits | inhibition, % at 3.39 µM | recombinant pPAFAH, FP-rhodamine probe fluorescence polarization;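 active = inhibition above the mean inhibition across the screen plus 3 SD, cut at about 25% in these data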;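 also: inhibitors block binding of the rhodamine activity-based probe so polarization drops; 0% = enzyme with DMSO and 100% = wells lacking pPAFAH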
Fam108B counter = blocks mouse Fam108B hydrolase in RBBP9 counter-screen; recombinant Fam108B, FP-Rh probe fluorescence polarization; inhibition, % at 9.51 µM; 300,000 compounds, 0.33% hits; AID 1947;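 active = inhibition above the screen mean inhibition plus 3 SD, computed separately per campaign, cut at about 18% in these data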;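 also: inhibitors lower polarization as less probe binds the enzyme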
PAD4 FP conf = PAD4 (human) inhibition, confirmed; 1,200 compounds, 28% hits; shares compounds with PAD4 FP inh; recombinant PAD4, RCA probe fluorescence polarization; inhibition, % at 6.36 µM;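 active = mean inhibition across replicates above the hit cutoff set by the earlier primary screen, cut at about 15% in these data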;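 also: inhibitors block active-site labeling by the probe so polarization falls; 0% = PAD4 with probe and DMSO and 100% = probe without PAD4 enzyme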
* = called active by the depositor; · = no result shown.

SMILES	PME-1 primary	GSTO1 inh	PAD4 FP inh	pPAFAH FP inh	Fam108B counter	PAD4 FP conf
CC(C)C(NC(=O)c1ccc(F)cc1)C(=O)NCC1CCCO1 (stereo unspecified)	7.4	-3.0	-1.8	-0.1	2.5	·
O=C(COc1ccccc1F)N1CCN(S(=O)(=O)/C=C/c2ccccc2)CC1	-3.9	-1.1	55.9*	3.6	-3.9	-0.2
CC(/C=C1\SC(=S)N(NC(=O)c2ccc(C)cc2)C1=O)=C\c1ccccc1	-30.8	-6.9	-8.1	-3.3	-21.1	·
O=C(COc1cccnc1[N+](=O)[O-])Nc1ccc2c(c1)OC(F)(F)O2	-1.9	1.0	-1.8	-0.9	-1.4	·
O=C(NCCCNC(=O)c1ccccc1F)c1ccco1	-3.5	1.6	36.6*	-4.7	-7.3	0.3
CCOC(=O)CNC(=O)c1sc(NC(=O)c2cccc(F)c2)nc1C	-2.2	1.1	25.3*	-2.0	1.0	2.2
O=C(COc1ccc(Br)cc1)Nc1ccc(CN2CCOCC2)cc1	7.3	5.8	1.2	10.1	-0.5	·
COc1cc(/C=N/NC(=O)c2ccc(COc3cc(C)ccc3C(C)C)cc2)cc(OC)c1O	8.6	21.8	1.1	7.4	8.9	·
Cc1onc(-c2ccccc2Cl)c1C(=O)NCc1ccc2c(c1)cc(C)n2C	23.1	12.8	38.1*	18.6	8.2	11.2
O=C(CSc1ccccn1)Nc1nonc1[N+](=O)[O-]	-7.6	-2.5	18.6*	-4.2	1.4	6.7
Cc1ccc(N(Cc2cc(=O)[nH]c3ccccc23)C(=O)C(C)C)cc1	2.1	-16.3	25.8*	-4.6	4.7	24.5*
CCCC(=O)Nc1nc(C)c(-c2csc(Nc3ccccc3OC)n2)s1	11.4	-0.3	-4.8	21.8	4.3	·
COc1cc(/C=C/C(=O)O)cc(S(=O)(=O)Nc2ccccc2Cl)c1OC	-2.2	0.7	1.3	2.1	0.7	·
COc1ccc(OC)c(NC(=O)CSc2nnc(C3CCCCC3)n2-c2ccccc2)c1	-2.9	6.0	-1.3	19.7	1.5	·
CCC1CCCCN1CCCNC(=O)CCC(=O)N1CC(C)Oc2ccccc21 (stereo unspecified)	-3.9	0.9	-3.8	-8.6	-5.2	·
COc1ccc(C(=O)NNC(=S)NC(=O)c2cc(-c3ccccc3)nc3ccccc23)cc1	-0.7	-61.8	15.0*	13.7	-5.6	6.4
Cc1ccc(C)c(NC(=O)CSc2sc3c(O)cc(=O)[nH]c3c2C#N)c1	-15.8	12.2	-0.7	18.3	0.2	·
Cc1[nH]n(-c2ccccc2)c(=O)c1N=Nc1ccc(C#N)cc1	4.4	-1.4	2.3	-0.1	-1.2	·
COc1ccc(CC2CC(=O)N(c3ccc(C)cc3)C2=O)cc1 (stereo unspecified)	-1.6	-1.7	3.5	-1.4	2.1	·
Cc1cc(C)c2nc(NC(=O)c3ccc4c(=O)n5c(nc4c3)CCCCC5)sc2c1	4.7	1.3	36.2*	2.1	-7.8	27.6*
COc1ccc(OC)c(S(=O)(=O)Oc2ccc(N)c3ccccc23)c1	8.5	35.0*	21.4*	16.2	3.0	-9.8
O=C(CC1C(=O)NCCN1Cc1ccc(Cl)c(F)c1)NC1CCCCC1 (stereo unspecified)	3.7	2.8	-2.6	3.3	-0.1	·
CN(C)CCCNc1cc(O)c2ncccc2c1	·	·	15.7*	0.8	·	-9.8
CN(c1cccc(NC(=O)CCSc2ccccc2)c1)S(C)(=O)=O	-0.1	0.7	4.5	8.7	-1.7	·
O=C1CC(c2ccc(F)cc2)c2cc3c(cc2N1)CCC3 (stereo unspecified)	0.8	3.6	15.5*	8.0	6.2	0.3
SMILES	PME-1 primary	GSTO1 inh	PAD4 FP inh	pPAFAH FP inh	Fam108B counter	PAD4 FP conf
COc1ccc(C2CC(c3cccs3)=Nc3ccccc3S2)cc1 (stereo unspecified)	-5.8	-1.5	21.3*	-1.5	-5.4	2.2
CCc1ccc(Nc2ccc3nonc3c2[N+](=O)[O-])cc1	-4.2	4.3	-5.2	-2.0	-2.2	·
Cc1[nH]n(-c2ccccc2)c(=O)c1C(c1ccccc1[N+](=O)[O-])C(C#N)C#N (stereo unspecified)	2.1	7.7	22.3*	12.2	5.3	2.3
COc1ccc(NC(=O)Nc2c[nH]c(=O)[nH]c2=O)cc1	-0.4	25.8	15.3*	-3.7	0.3	-0.6
COCC(=O)Nc1c(C(=O)Nc2ccc3c(c2)OCO3)oc2ccccc12	-3.2	2.1	3.4	-8.7	5.9	·
Fc1ccc(-c2cnc[nH]2)cc1	-5.3	-7.1	-6.7	-7.3	-3.0	·
CCOC(=O)c1c(Nc2ccccc2OCCOC)n[nH]c1C	1.6	3.4	-0.1	8.4	2.0	·
